One may read the AC50 as the concentration at which the activity in the assay is half-maximal.

Here are results for three molecules from PubChem BioAssay (EPA / NIEHS).

Active and inactive are the calls of the source. How the source made its calls: active means hit-call score of the fitted dose curve at least 0.9, where 1 is the maximum; inactive means score below 0.9.

Read-out in experiment [1]: C-C motif chemokine 2 (Homo sapiens) (UniProt P13500)
As to the kind of experiment: BSK_KF3CT_MCP1: BioMAP Diversity Plus: KF3CT Assay for Monocyte Chemoattractant Protein 1 (MCP1/CCL2) Biomarker Activity (AID 2283073). The settings on record: primary human keratinocytes with fibroblasts; actives raise or lower the signal. In short, it runs like this:
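KF3CT skin co-culture (keratinocytes/foreskin fibroblasts), 24 h post-dose; MCP-1 by ELISA; gain/loss of signal fit bidirectionally vs DMSO baseline.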

Read-out in experiment [2]: Matrix Metallopeptidase 9 (MMP9), MMP9 (gene 4318)
Kind of experiment: BSK_KF3CT_MMP9: BioMAP Diversity Plus: KF3CT Assay for Matrix Metallopeptidase 9 (MMP9) Biomarker Activity (AID 2283074). Particulars: primary human keratinocytes with fibroblasts; actives raise or lower the signal. In short, it runs like this:
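Keratinocyte plus foreskin fibroblast human primary skin co-culture was dosed with chemical and MMP-9 was quantified by ELISA 24 h later. Bidirectional curve fitting used DMSO as negative control and activity baseline.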

Read-out in experiment [3]: urokinase plasminogen activator (uPA), PLAU (gene 5328)
As to the kind of experiment: BSK_KF3CT_uPA: BioMAP Diversity Plus: KF3CT Assay for urokinase plasminogen activator (uPA) Biomarker Activity (AID 2283075). The settings on record: primary human keratinocytes with fibroblasts; actives raise or lower the signal. In short, it runs like this:
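Human keratinocyte plus foreskin fibroblast primary co-culture exposed to chemical for 24 h. uPA levels were quantified by ELISA, and activity was fitted bidirectionally against a DMSO negative-control baseline.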

Read-out in experiment [4]: CD40, CD40 (gene 958)
As to the kind of experiment: BSK_LPS_CD40: BioMAP Diversity Plus: LPS Assay for CD40 Biomarker Activity (AID 2283076). The settings on record: primary human HUVEC with PBMC; actives raise or lower the signal. In a few lines: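 ELISA readout of CD40 in HUVEC/PBMC co-culture (BSK_LPS system), 24 h post-dosing; bidirectional curve fit, DMSO baseline; parallel SRB total-protein staining for cytotoxicity.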

Read-out in experiment [5]: E-selectin (Homo sapiens) (UniProt P16581)
As to the kind of experiment: BSK_LPS_Eselectin: BioMAP Diversity Plus: LPS Assay for Eselectin Biomarker Activity (AID 2283077). Particulars: primary human HUVEC with PBMC; actives raise or lower the signal. In a few lines:
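ELISA readout of E-selectin, 24 h post-dose, HUVEC + PBMC co-culture (LPS system). Gain or loss of signal vs DMSO baseline, bidirectional fit.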

Read-out in experiment [6]: Interleukin-8 (IL8), CXCL8 (gene 3576)
As to the kind of experiment: BSK_LPS_IL8: BioMAP Diversity Plus: LPS Assay for Interleukin-8 (IL8) Biomarker Activity (AID 2283078). The settings on record: primary human HUVEC with PBMC; actives raise or lower the signal. In a few lines: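 HUVEC + PBMC co-culture, LPS-activated; test chemicals dosed, IL-8 read by ELISA at 24 h. Bidirectional curve fit vs DMSO baseline (gain or loss of signal).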

The nature of experiment [7]: BSK_LPS_SRB: Viability Assessment in the BioMAP Diversity Plus: LPS Assay (AID 2283079).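 Further: total protein by sulforhodamine B absorbance as a cytotoxicity measure; measured one day after compound addition; fitted in both directions against DMSO so loss or gain of signal counts.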 The settings on record: primary human HUVEC with PBMC. In short, it runs like this: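 HUVEC + PBMC co-culture, LPS-stimulated; compound 24 h. 10% TCA fix, 0.1% SRB stain, A560. Bidirectional fit vs DMSO.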
Read-out in experiment [8]: Interleukin-1 alpha (IL1a), IL1A (gene 3552)
As to the kind of experiment: BSK_LPS_IL1a: BioMAP Diversity Plus: LPS Assay for Interleukin-1 alpha (IL1a) Biomarker Activity (AID 2283080). The settings on record: primary human HUVEC with PBMC; actives raise or lower the signal. In short, it runs like this:
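HUVEC/PBMC co-culture, LPS system; 24 h after dosing; IL-1a by ELISA; gain or loss of signal fitted bidirectionally vs DMSO baseline.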

Read-out in experiment [9]: Monocyte Chemoattractant Protein-1 (MCP1), CCL2 (gene 6347)
As to the kind of experiment: BSK_LPS_MCP1: BioMAP Diversity Plus: LPS Assay for Monocyte Chemoattractant Protein-1 (MCP1) Biomarker Activity (AID 2283081). The settings on record: primary human HUVEC with PBMC; actives raise or lower the signal. In short, it runs like this: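 ELISA read-out of MCP-1 after 24 h chemical dosing of a human umbilical vein endothelial cell/peripheral blood mononuclear cell co-culture stimulated with LPS. Gain or loss of signal fitted relative to DMSO controls.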

A short description of experiment [10]: BSK_LPS_PGE2: BioMAP Diversity Plus: LPS Assay for Prostaglandin E2 (PGE2) Biomarker Activity (AID 2283082).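 On AC50: secreted prostaglandin E2 measured by ELISA in LPS-stimulated co-culture.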 Particulars: primary human HUVEC with PBMC; actives raise or lower the signal. In a few lines:
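HUVEC plus human PBMC co-culture stimulated with LPS; secreted PGE2 quantified by ELISA 24 h after chemical dosing. Activity fitted bidirectionally against DMSO baseline; parallel SRB staining (0.1% SRB after 10% TCA fixation, 560 nm) flags overt cytotoxicity.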

Read-out in experiment [11]: Macrophage colony-stimulating factor (MCSF), CSF1 (gene 1435)
Kind of experiment: BSK_LPS_MCSF: BioMAP Diversity Plus: LPS Assay for Macrophage colony-stimulating factor (MCSF) Biomarker Activity (AID 2283083). The settings on record: primary human HUVEC with PBMC; actives raise or lower the signal. In a few lines: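 HUVEC + PBMC co-culture (human primary), 24 h post-dose; M-CSF by ELISA; gain/loss of signal fitted bidirectionally vs DMSO baseline.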

Read-out in experiment [12]: Tissue Factor, F3 (gene 2152)
As to the kind of experiment: BSK_LPS_TissueFactor: BioMAP Diversity Plus: LPS Assay for Tissue Factor Biomarker Activity (AID 2283084). Particulars: primary human HUVEC with PBMC; actives raise or lower the signal. In a few lines:
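HUVEC/PBMC co-culture, LPS-activated; CD142 ELISA read 24 h post-dose; bidirectional curve fit vs DMSO negative control.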

Read-out in experiment [13]: Tumor necrosis factor (Homo sapiens) (UniProt P01375)
As to the kind of experiment: BSK_LPS_TNFa: BioMAP Diversity Plus: LPS Assay for Tumour Necrosis Factor alpha (TNFa) Biomarker Activity (AID 2283085). The settings on record: primary human HUVEC with PBMC; actives raise or lower the signal. In a few lines:
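Human umbilical vein endothelial cells co-cultured with PBMC and stimulated with LPS. TNFa was measured by ELISA 24 h after chemical dosing, fitted bidirectionally relative to DMSO.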

Read-out in experiment [14]: Vascular cell adhesion molecule 1 (VCAM1), VCAM1 (gene 7412)
As to the kind of experiment: BSK_LPS_VCAM1: BioMAP Diversity Plus: LPS Assay for Vascular cell adhesion molecule 1 (VCAM1) Biomarker Activity (AID 2283086). The settings on record: primary human HUVEC with PBMC; actives raise or lower the signal. In a few lines:
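Human umbilical vein endothelial cells co-cultured with PBMC and stimulated with LPS; VCAM-1 measured by ELISA 24 h after dosing. Bidirectional curve fitting against DMSO baseline; cytotoxicity tracked in parallel by SRB total-protein staining.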

Read-out in a further experiment: CD38, CD38 (gene 952)
As to the kind of experiment: BSK_SAg_CD38: BioMAP Diversity Plus: SAg Assay for CD38 Biomarker Activity (AID 2283087). Particulars: primary human HUVEC with PBMC; actives raise or lower the signal. In short, it runs like this:
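Human HUVEC plus PBMC co-culture stimulated with superantigen; CD38 measured by ELISA 24 h after chemical dosing. Fluorescence read-out, bidirectional fit against DMSO; cytotoxicity tracked in parallel by SRB and Alamar Blue.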

Read-out in experiment [15]: CD40, CD40 (gene 958)
As to the kind of experiment: BSK_SAg_CD40: BioMAP Diversity Plus: SAg Assay for CD40 Biomarker Activity (AID 2283088). The settings on record: primary human HUVEC with PBMC; actives raise or lower the signal. In short, it runs like this: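 HUVEC/PBMC co-culture, 24 h post-dose; CD40 by ELISA, fluorescence intensity; bidirectional fit vs DMSO negative control.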

Read-out in another experiment: CD69, CD69 (gene 969)
Kind of experiment: BSK_SAg_CD69: BioMAP Diversity Plus: SAg Assay for CD69 Biomarker Activity (AID 2283089). The settings on record: primary human HUVEC with PBMC; actives raise or lower the signal. In short, it runs like this:
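Values derive from bidirectional fitting relative to DMSO vehicle. Cells: umbilical vein endothelium plus peripheral blood mononuclear cells, treated 24 h before fluorescent ELISA for CD69.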

Read-out in experiment [16]: Monocyte Chemoattractant Protein-1 (MCP1), CCL2 (gene 6347)
As to the kind of experiment: BSK_SAg_MCP1: BioMAP Diversity Plus: SAg Assay for Monocyte Chemoattractant Protein-1 (MCP1) Biomarker Activity (AID 2283090). Particulars: primary human HUVEC with PBMC; actives raise or lower the signal. In short, it runs like this: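 MCP-1 levels in the endothelial–PBMC SAg co-culture were quantified by ELISA at 24 h post-dosing; both increases and decreases versus DMSO scored. Cytotoxicity monitored by SRB total protein in parallel cultures.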

Read-out in experiment [17]: E-selectin (Homo sapiens) (UniProt P16581)
As to the kind of experiment: BSK_SAg_Eselectin: BioMAP Diversity Plus: SAg Assay for Eselectin Biomarker Activity (AID 2283091). The settings on record: primary human HUVEC with PBMC; actives raise or lower the signal. In a few lines: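 E-selectin ELISA readout at 24 h post-dosing in human umbilical vein endothelial cell/PBMC co-culture; gain or loss of signal fitted relative to DMSO baseline.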

Read-out in experiment [18]: Monokine induced gamma interferon (MIG), CXCL9 (gene 4283)
Kind of experiment: BSK_SAg_MIG: BioMAP Diversity Plus: SAg Assay for Monokine induced gamma interferon (MIG) Biomarker Activity (AID 2283092). The settings on record: primary human HUVEC with PBMC; actives raise or lower the signal. In a few lines:
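Values reflect bidirectional fitting of ELISA-measured MIG against DMSO vehicle, taken 24 h after dosing of a co-culture of human umbilical vein endothelial cells and peripheral blood mononuclear cells.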

E-selectin (Homo sapiens), sequence (P16581 whole entry, looked up): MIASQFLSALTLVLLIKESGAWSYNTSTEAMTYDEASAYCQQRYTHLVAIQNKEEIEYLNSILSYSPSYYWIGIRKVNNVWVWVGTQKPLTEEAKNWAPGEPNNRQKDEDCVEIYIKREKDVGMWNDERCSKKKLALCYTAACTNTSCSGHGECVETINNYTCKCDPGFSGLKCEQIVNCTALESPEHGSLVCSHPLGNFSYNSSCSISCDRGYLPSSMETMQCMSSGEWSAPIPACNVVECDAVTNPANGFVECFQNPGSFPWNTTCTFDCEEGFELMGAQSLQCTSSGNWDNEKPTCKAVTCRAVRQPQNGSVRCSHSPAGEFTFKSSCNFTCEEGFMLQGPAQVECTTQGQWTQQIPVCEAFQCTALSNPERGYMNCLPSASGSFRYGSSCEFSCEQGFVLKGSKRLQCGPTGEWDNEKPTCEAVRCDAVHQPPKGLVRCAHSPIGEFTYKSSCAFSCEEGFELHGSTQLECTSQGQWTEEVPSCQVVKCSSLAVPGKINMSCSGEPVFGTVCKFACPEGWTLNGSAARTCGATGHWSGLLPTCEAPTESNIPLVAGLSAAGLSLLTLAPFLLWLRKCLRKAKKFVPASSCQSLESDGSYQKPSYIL
Tumor necrosis factor (Homo sapiens), sequence (P01375 whole entry, looked up): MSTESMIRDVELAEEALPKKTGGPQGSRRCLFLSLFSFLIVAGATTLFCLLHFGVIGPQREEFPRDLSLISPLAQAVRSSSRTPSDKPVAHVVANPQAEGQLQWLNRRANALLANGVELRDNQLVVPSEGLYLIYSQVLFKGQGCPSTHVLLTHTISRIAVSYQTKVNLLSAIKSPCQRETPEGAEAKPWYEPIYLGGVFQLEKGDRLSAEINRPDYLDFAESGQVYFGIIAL

On to `CCCCCCCCCCCCCCCCCC(=O)OCC(CC)CCCC` (centres undefined), for which the outcome in experiment [1] is “inactive”; in experiment [2], “inactive”; in experiment [3] it was “inactive”; with CD40, CD40 (gene 958) [4], “inactive”; in experiment [5], “inactive”; in [6] it was “inactive”. Besides, the outcome in experiment [7], in experiment [8], in experiment [9], in [10], in experiment [11] and in [12] was inactive. Besides, the outcome in experiment [13] is “inactive”; in [14], “inactive”; in the experiment with CD38, CD38 (gene 952), “inactive”; in the experiment with CD40, CD40 (gene 958) [15] it was “inactive”; with CD69, CD69 (gene 969), “inactive”; in [16], “inactive”. The outcome in experiment [17] and in [18] was inactive.

With `Cc1ccc(Nc2ccc(O)c3c2C(=O)c2ccccc2C3=O)cc1`, the outcome in [1] is “inactive”; in [2], “inactive”; in experiment [3], “inactive”; with CD40, CD40 (gene 958) [4], “inactive”; in experiment [5] it was “inactive”; in [6], “inactive”. Further, the outcome in [7], in [8], in experiment [9], in experiment [11], in [12] and in experiment [14] was inactive. Besides, the outcome was “inactive” with CD38, CD38 (gene 952); “inactive” with CD40, CD40 (gene 958) [15]; “inactive” with CD69, CD69 (gene 969); “inactive” in [16]; “inactive” in experiment [17]; “inactive” in experiment [18]. The AC50 in experiment [10] is 1060 nM (active); in [13], 435 nM (active).

Consider `CC(C)c1ccc(C(C)C)cc1`, for which the outcome in experiment [1] is “inactive”; in [3] it was “inactive”; with CD40, CD40 (gene 958) [4], “inactive”; in [6], “inactive”; in experiment [7] it was “inactive”; in experiment [8], “inactive”. Moreover, the result in experiment [9], in experiment [10], in experiment [11], in experiment [12], in [13] and in [14] was inactive. In addition, the outcome with CD38, CD38 (gene 952) was “inactive”; with CD40, CD40 (gene 958) [15], “inactive”; with CD69, CD69 (gene 969), “inactive”; in experiment [16], “inactive”; in [17], “inactive”; in [18] it was “inactive”. Besides, the AC50 in experiment [5] was 32100 nM (active).
